From PubChem BioAssay (Tox21) come the findings set out here.

Records with an inconclusive call do not appear. Entries that show only a call come without a potency. Activity calls are given as the source filed them. Calls follow the shape of the dose curve; as a rule, active = well fitted cell-killing curve with a large enough effect in the repeat runs; inconclusive = weak or mixed curves, or effect the other way; inactive = no such curve, though single readings can be large or run the other way.
Potency is read from the fitted curve at half-maximal effect.

A short description of the test: qHTS assay to identify small molecule agonists of the RXR signaling pathway - cell viability counter screen (AID 1159529). Also: nearly all actives have a fitted effect of over 50% in size.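 As to activity change, negative = cytotoxicity: HEK 293T cells carrying an RXR-alpha UAS beta-lactamase reporter.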 The note with it: RXR-alpha-bla HEK293T viability, CellTiter-Glo, 16 h; series mostly up to 76.8 µM. The essentials:
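RXR-alpha-UAS-bla HEK 293T cells in medium with 2% charcoal-stripped FBS were preincubated 5 hr, then exposed to compounds for 16 hr at 37 C. Viability was read as CellTiter-Glo luminescence after 30 min at room temperature.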
Background: qHTS replaces the single test concentration by a dilution series.
As for `C[C@]12CC[C@H]3[C@@H](CCC4=CC(=O)CC[C@@H]43)[C@@H]1CC[C@@H]2OC(=O)CCc1ccco1`, the Potency was 23.9 µM (active).
In the case of `CSC(C)(C)/C=N/O`, the Potency entry is “inactive”.
On to `OCC(Br)CBr` (centres undefined), for which the Potency entry was “inactive”.
On to `O=c1c2ccccc2c(=O)c2c1cc(Cl)c1[nH]c3c([nH]c12)c(Cl)cc1c(=O)c2ccccc2c(=O)c13`, for which the Potency entry is “inactive”.
`CC[C@]1(O)CC[C@H]2[C@@H]3CCC4=CCCC[C@@H]4[C@H]3CC[C@@]21C`: the Potency entry is “inactive”.
Turning to `CCNS(=O)(=O)C(F)(F)C(F)(F)C(F)(F)C(F)(F)C(F)(F)C(F)(F)C(F)(F)C(F)(F)F`, the Potency entry was “inactive”.
Regarding `ClC(Cl)C(Cl)(Cl)Cl`, the Potency entry is “inactive”.
Still for that read-out and setting: in the case of `CC(=O)C(Cl)C(=O)N(C)C` (centres undefined) it was “inactive”; in that of `CC(C)=CC1C(C(=O)OC(C#N)c2cccc(Oc3ccccc3)c2)C1(C)C` (centres undefined), “inactive”; in that of `Nc1cc(Cl)ccc1Cl`, “inactive”.
Take `CC(=O)[O][Sn]([c]1ccccc1)([c]1ccccc1)[c]1ccccc1`: the Potency is 0.138 µM (active).
`C[C@]12C/C(=C/O)C(=O)C[C@@H]1CC[C@@H]1[C@@H]2CC[C@@]2(C)[C@H]1CC[C@]2(C)O`: the Potency is 24.8 µM (active).
Consider `CN1CCc2cc3c(cc2C1O)OCO3` (centres undefined), for which the Potency entry was “inactive”.
On to `CC(=O)O.CC(=O)O.CC(=O)O.CC(=O)O.CC(=O)O.CC(=O)O.CC(=O)O.O.O.[Cr].[Cr].[Cr]`, for which the Potency result was “inactive”.
Consider `[Cl][Hg][c]1ccccc1`, for which the Potency is 1.23 µM (active).
As for `C[N+]1(C)[C@@H]2CC[C@H]1CC(OC(=O)C(CO)c1ccccc1)C2` (some centres undefined), the Potency entry was “inactive”.
`O.O.O.O.O.O.O.O=S(=O)([O-])[O-].[Co+2]`: the Potency entry is “inactive”.
Consider `CCCC[N+]1(C)CCCC1` (tested in a mixture with another compound), for which the Potency result was “inactive”.
Consider `CSC1=N[C@@](C)(c2ccccc2)C(=O)N1Nc1ccccc1`, for which the Potency entry is “inactive”.
Regarding `CCOP(=O)(OCC)Oc1cc(C)nc(C(C)C)n1`, the Potency result was “inactive”.
For `O=C1C[C@@H]2OCC=C3CN4CC[C@]56c7ccccc7N1[C@H]5[C@H]2[C@H]3C[C@H]46`, the Potency result was “inactive”.
As for `CC(=O)[O-].CC(=O)[O-].CC(=O)[O-].[Sb+3]`, the activity change, negative = cytotoxicity was 2.3% [at 2.72 µM] (inactive).
On to `C=CC(=O)[O][Sn]([CH2]CCC)([CH2]CCC)[CH2]CCC`, for which the Potency was 1.38 µM (active).
`S=C=Nc1ccccc1`: the Potency entry is “inactive”.
Take `Oc1ccc(Cl)c(Cl)c1`: the Potency result was “inactive”.
Same read-out and setting: in the case of `N#Cc1sc2c(=O)c3ccccc3c(=O)c=2sc1C#N` it was 9.77 µM (active); in that of `COP(=S)(OC)Oc1ccc([N+](=O)[O-])c(C)c1`, “inactive”.
Turning to `CNC(C)(C)Cc1ccccc1`, the Potency entry was “inactive”.
For `CCCCc1ccccc1`, the Potency entry was “inactive”.
As to `CC(C)N(C(=O)SC/C(Cl)=C/Cl)C(C)C`, the Potency entry is “inactive”.
Consider `Cc1ccc([N+](=O)[O-])[c]2c1[O][Hg]2`, for which the Potency was 3.01 µM (active).
Take `ClCBr`: the Potency entry was “inactive”.
`CCN(CC)Cc1nccn1-c1ccc([N+](=O)[O-])cc1C(=O)c1ccccc1Cl`: the Potency entry was “inactive”.
The same measure, in the same setting: in the case of `C=CCBr` it was “inactive”; in that of `Cc1cnc2c(C(=O)O)c(Cl)ccc2c1`, “inactive”; in that of `[O-][Cl+3]([O-])([O-])O`, “inactive”.
Turning to `O=S1OCC2C(CO1)C1(Cl)C(Cl)=C(Cl)C2(Cl)C1(Cl)Cl` (centres undefined), the Potency was 48.9 µM (active).
Regarding `COP(=O)(OC)Oc1ccc([N+](=O)[O-])cc1`, the Potency entry was “inactive”.
Take `CC(O)C(=O)[O][Hg][c]1ccccc1` (centres undefined): the Potency is 1.95 µM (active).
